Screening data from PubChem BioAssay.
PAFAH1B3 inh = PAFAH1B3 enzyme inhibitors, primary screen, biochemical, fluorescence polarization, human; actives 0.28% (n = 340,000); inhibition, % at 3.39 µM; Platelet-activating factor acetylhydrolase IB subunit alpha1 (Homo sapiens), Q15102; recombinant PAFAH1B3, FP-rhodamine probe;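 active = inhibition above the screen-wide average of all tested compounds plus 3 SD, cut at about 25% in these data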;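 also: 0% = enzyme with DMSO only and 100% = wells lacking PAFAH1B3 protein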
PAFAH2 inh = PAFAH2 enzyme inhibitors, primary screen, biochemical, fluorescence polarization, human. inhibition, % at 3.39 µM. actives 0.99% (n = 340,000). Platelet-activating factor acetylhydrolase 2, cytoplasmic (Homo sapiens), Q99487. recombinant PAFAH2, FP-rhodamine activity probe;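 active = inhibition above the mean over all tested compounds plus 3 SD, cut at about 30% in these data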;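 also: inhibitors block probe labeling of enzyme so polarization drops; 0% = enzyme with DMSO and 100% = wells lacking PAFAH2 protein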
rCAG RNA binder = binders of r(CAG) RNA repeats, primary screen, biochemical, fluorescence. actives 1.3% (n = 370,000). AID 651821, 2012. r(CAG) RNA repeat, TO-PRO-1 dye displacement fluorescence. inhibition, % at 3 µM;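 active = inhibition above the plate cutoff, the mean of all test compounds on that plate plus 3 SD, cut at about 35% in these data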;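 also: 0% = DMSO alone and 100% = 100 µM mitoxantrone as full dye displacement; higher means more dye released from RNA so lower well fluorescence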
ZTA counter = blocks Epstein-Barr virus ZTA, an EBNA-1 counter-screen; P03206; ZTA-DNA binding, fluorescence polarization; inhibition, % at 11 µM; actives 0.15% (n = 320,000); AID 2234; in the data active = inhibition above about 33%
Target sequence (P03206 whole entry, looked up): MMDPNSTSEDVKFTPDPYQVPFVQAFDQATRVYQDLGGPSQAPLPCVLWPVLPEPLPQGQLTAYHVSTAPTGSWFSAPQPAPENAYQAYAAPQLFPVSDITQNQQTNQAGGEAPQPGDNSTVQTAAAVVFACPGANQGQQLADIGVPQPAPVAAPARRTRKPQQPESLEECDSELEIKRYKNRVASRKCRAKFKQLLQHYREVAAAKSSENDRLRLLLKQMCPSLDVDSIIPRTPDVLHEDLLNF
PAFAH1B2 inh = PAFAH1B2 enzyme inhibitors, primary screen, biochemical, fluorescence polarization, human. Platelet-activating factor acetylhydrolase IB subunit alpha2 (Homo sapiens), P68402. recombinant PAFAH1B2, FP-rhodamine activity probe. inhibition, % at 3.39 µM. actives 1.2% (n = 340,000);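 active = inhibition above the mean of all tested compounds plus 3 SD, cut at about 24% in these data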;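 also: 0% = enzyme with DMSO and 100% = wells lacking PAFAH1B2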
Target sequence (P68402 whole entry, looked up): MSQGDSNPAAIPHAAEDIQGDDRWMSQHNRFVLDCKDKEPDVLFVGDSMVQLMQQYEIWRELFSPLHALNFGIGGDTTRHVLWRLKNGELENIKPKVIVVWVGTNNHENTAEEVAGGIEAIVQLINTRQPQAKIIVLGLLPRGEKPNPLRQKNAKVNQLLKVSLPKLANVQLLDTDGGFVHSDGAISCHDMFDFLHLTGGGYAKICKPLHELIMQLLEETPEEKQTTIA
EBNA-1 inh = EBNA-1 DNA-binding inhibitors, primary screen, biochemical, fluorescence polarization; inhibition, % at 14.8 µM; actives 0.34% (n = 300,000); AID 1950, 2009; in the data active = inhibition above about 28%
* = called active by the depositor; · = not tested or not shown; + = active, no number. Compounds with a hit are over-represented: about 2.9% of the library has one in this group of screens.

SMILES	PAFAH1B3 inh	PAFAH2 inh	rCAG RNA binder	ZTA counter	PAFAH1B2 inh	EBNA-1 inh
O=C(COC(=O)c1ccc([N+](=O)[O-])s1)NCc1ccc(F)cc1	44*	53*	0	2	17	3
O=S(=O)(c1ccc(F)cc1)n1cnc2ccccc21	14	5	0	-6	26*	-7
COc1cc(/C=C/C(=O)OCC(=O)Nc2cc(S(=O)(=O)N3CCOCC3)ccc2Cl)cc(OC)c1OC	2	18	7	·	2	·
CCN(CC)c1ccc2c(-c3ccc(S(=O)(=O)O)cc3S(=O)(=O)[O-])c3ccc(=[N+](CC)CC)cc-3oc2c1	+	+	·	+	174*	200*
COc1ccc(C2OC34CCCCC3C(C#N)(C#N)C2(C#N)C(=N)O4)cc1 (stereo unspecified)	50*	61*	-10	12	46*	4
CCN(CC)c1ccc(N=Cc2ccc([N+](=O)[O-])o2)cc1	4	9	20	+	3	+
Cc1c(C)c2c(OCC(=O)N[C@@H](CC(C)C)C(=O)O)cc3c(c2oc1=O)CCC(C)(C)O3	-3	75*	32	·	44*	·
COc1ccc(C(=S)N2CCOCC2)cc1OS(=O)(=O)c1ccc(Br)cc1	9	3	1	-13	34*	2
COc1cc(C(c2c(C)[nH][nH]c2=O)c2c(C)[nH][nH]c2=O)ccc1OCc1ccc([N+](=O)[O-])cc1	8	1	22	-6	26*	3
O=C(Nc1cccc(Br)c1)OC1CC2CC1[C@H]1CCCCN1[C@H]2Cc1ccccc1 (stereo partly specified)	·	·	6	·	·	·
CCNC(=O)C1(C)CCN(C(=O)c2ccc(OC)c(OC)c2)C1 (stereo unspecified)	·	·	1	·	·	·
CCc1ccccc1NC(=S)N(CCCN1CCOCC1)Cc1ccccn1	5	-3	-5	82*	1	10
CCSc1nnc(NC(=O)c2c(-c3ccccc3Cl)noc2C)s1	-10	19	2	0	10	-3
COc1ccc(NC(=O)COC(=O)/C=C/c2ccccc2[N+](=O)[O-])cc1OC	6	17	3	5	6	-9
O=C1C=C(NCCc2cc(Br)c(O)c(Br)c2)C(=O)c2ncccc21	68*	37*	12	·	28*	·
O=C(Cn1nc(Br)nc1Br)c1ccccc1	47*	52*	7	2	29*	-7
CCCCN(C)C(=O)CN1C(=O)C2CCCCN2C(=O)c2ccccc21 (stereo unspecified)	·	·	4	·	·	·
O=S(=O)(O)c1cc(OS(=O)(=O)c2ccccc2)cc2ccccc12	7	3	21	-2	30*	-11
O=c1c2c3nc4ccccc4nc3n(Cc3ccccc3)c2ncn1Cc1ccco1	-1	1	37*	·	-3	·
COC(=O)[C@@]12CCCCC3=C1N(CCC3)C(=O)[C@H]2CC(=O)N1CCOCC1	·	·	0	·	·	·
CC(C)c1ccc(N2C(=O)CC(Sc3ncn[nH]3)C2=O)cc1 (stereo unspecified)	0	-8	8	3	17	2
CCc1cccc2c(C(=S)N3CCOCC3)c[nH]c12	-9	-4	1	13	3	6
CC1(C)CC2CC(C)(CN2S(=O)(=O)c2cccc(C(N)=O)c2)C1 (stereo unspecified)	5	-2	-1	-16	29*	·
Cc1ccc(S(=O)(=O)N2CCN(C(=O)CSc3ccc(F)cc3)CC2)cc1	15	2	-1	3	26*	7
Cc1c(NC(=O)CSc2ccc(Cl)cc2)cccc1-c1nc2ncccc2o1	2	0	1	10	25*	2
SMILES	PAFAH1B3 inh	PAFAH2 inh	rCAG RNA binder	ZTA counter	PAFAH1B2 inh	EBNA-1 inh
O=C(Nc1ccc(S(=O)(=O)N2CCCCC2)cc1)c1ccncc1	3	-6	-2	0	0	9
NC(=O)Cc1cccc(C(=O)c2ccccc2)c1N	·	·	3	·	·	·
Cc1ccc(-c2nc3c(Cl)cc(C(F)(F)F)cn3c2Cc2ccsc2)cc1	·	·	55*	·	·	·
CCC(C)c1ccc(C(C)NC(=S)NCc2ccc(F)cc2)cc1 (stereo unspecified)	-5	-2	-6	7	24*	9
COc1ccc(/C=C2\SC(=O)N(CC(=O)Nc3ccccc3O)C2=O)cc1OC	1	-8	22	·	2	·
Cc1cc2ncn(S(=O)(=O)N3CCCCC3)c2cc1C	1	-8	-8	-11	25*	-4
O=C(COC(=O)Cc1ccsc1)NCC12CC3CC(CC(C3)C1)C2	1	10	-4	2	46*	-1
Cc1ccc2nc(-c3ccc(NC(=O)CSc4nnc(-c5ccccc5)n4Cc4ccco4)cc3)sc2c1	·	·	19	·	·	·
CC(OC(=O)c1ccc([N+](=O)[O-])s1)C(=O)Nc1ncc(Cl)cc1Cl (stereo unspecified)	30*	30*	0	-6	17	-4
CC(=O)c1cc(-c2cccc([N+](=O)[O-])c2)c(=O)n2c1CCC2	·	·	5	·	·	·
COc1cc(OC)cc(C(=O)Nc2ccc(S(=O)(=O)Nc3ccccn3)cc2)c1	7	-17	7	-9	1	9
CCCCC(CC)CNC(=O)CN(C)S(=O)(=O)c1cccc2nsnc12 (stereo unspecified)	9	6	-6	-6	25*	8
COc1ccc(-c2cc(C(=O)N/N=C/C(C)=C\c3ccco3)[nH]n2)cc1	·	·	17	·	·	·
CN(Cc1ccccc1)C(=O)OCc1cn(Cc2cc(F)cc(F)c2)nn1	·	·	0	·	·	·
CCOC(=O)c1ccc(NC2=CC(=O)C(=O)c3ccccc32)cc1	58*	38*	27	9	14	9
COC(=O)c1cc(NS(=O)(=O)c2ccc(N3CCCCC3)c([N+](=O)[O-])c2)cc(C(=O)OC)c1	5	-15	69*	-3	11	9
Cc1cccc(-n2nnnc2SCC(=O)c2cc(C)n(CC3CCCO3)c2C)c1 (stereo unspecified)	3	-1	-4	5	-2	6
O=C(OCc1nnc(-c2ccccc2)o1)c1ccc(Br)o1	-4	9	-3	-13	2	-7
COc1cccc(Oc2ccc(C(F)(F)F)cc2NC(=O)CN2C(=O)NC3(CCCC3)C2=O)c1	5	-6	2	·	-1	·
Cc1ccc(CC#N)c(-c2c(CC#N)ccc(C)c2C)c1C	·	·	0	·	·	·
CCOc1ccc(-c2cccc(NS(=O)(=O)c3cc([N+](=O)[O-])ccc3Cl)c2)nn1	-5	5	40*	-12	9	-7
CC1CN(S(=O)(=O)c2cccc(C(=O)OCC(=O)c3cccs3)c2)CC(C)O1 (stereo unspecified)	10	14	1	8	-4	-3
